# Measurements: PubChem BioAssay (NCATS)
# Inconclusive results are not listed. A number with no mark means an inactive call. Calls of active or inactive are those of the source. The call rests on the fitted dose curve; in most records, active means well fitted inhibition curve with a large enough effect; inconclusive means small, poorly fitted or top-dose-only effect; inactive means flat fitted curve, though single readings scatter.
# Tested on: DIV14
# Assay: qHTS profiling for inhibitors of Plasmodium falciparum proliferation (AID 504749); further: nearly all actives have a fitted effect of over 60% in size;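 on activity, negative = inhibition: 0% = DMSO vehicle and full inhibition = artemisinin control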
# Conditions: P. falciparum in erythrocytes, SYBR Green DNA, 72 h; series mostly up to 28.7 µM; activity, negative = inhibition: at the top concentration
# In short: (§1)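 SYBR Green fluorescence of parasite DNA, read after lysis and overnight dark incubation, measured growth over 72 h in erythrocyte culture at 0.3% parasitemia and 2.5% hematocrit. Data normalised to DMSO and 0.29 uM artemisinin, with plate-drift correction.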
# Potency means the concentration at half of the fitted maximal effect.
SMILES,Potency,"activity, negative = inhibition"
O=C(CN1CCN(Cc2ccc3c(c2)OCO3)CC1)N1c2ccccc2Sc2ccccc21,12 µM (active),–
CN1CCN(c2cc3c(cc2F)c(=O)c(C(=O)O)cn3-c2ccc(F)cc2)CC1,–,-0.859%
CC(C)(C)CC(C)(C)c1ccc(O)c(-n2nc3ccccc3n2)c1,13.5 µM (active),–
CCCCCN=C(N)N/N=C/c1c[nH]c2ccc(OC)cc12,2.69 µM (active),–
COC(=O)C(c1ccccc1Cl)N1CCc2sccc2C1 (stereo not drawn),–,-29.1%
CN1CCN(c2c(F)cc3c(=O)c(C(=O)O)cn4c3c2SCC4)CC1,–,-9.8%
NC1CCN(c2nc3c(cc2F)c(=O)c(C(=O)O)cn3-c2ccc(F)cc2F)C1 (stereo not drawn),–,-14.4%
CN1CCc2cccc3c2[C@H]1Cc1ccc(O)c(O)c1-3,7.57 µM (active),–
NC(N)=NN=C(/C=C/c1ccc([N+](=O)[O-])o1)/C=C/c1ccc([N+](=O)[O-])o1,7.57 µM (active),–
CC(C)(Cc1c[nH]c2ccccc12)NCC(O)COc1ccccc1C#N (stereo not drawn),8.49 µM (active),–
CNCCCCOc1ccccc1Cc1ccccc1,3.79 µM (active),–
Clc1cccc(C(c2ccc3nc[nH]c3c2)n2ccnc2)c1 (stereo not drawn),15.1 µM (active),–
O=C(CCN1CCN2CCCC2C1)N1c2ccccc2Sc2ccc(Cl)cc21 (stereo not drawn),4.26 µM (active),–
O=C1C(O)=C(O)C(=O)C(O)=C1O,–,-1.5%
Oc1c(Cl)cc(Cl)c(Cl)c1Cc1c(O)c(Cl)cc(Cl)c1Cl,10.7 µM (active),–
COc1ccccc1N1CCN(CCCCNC(=O)c2ccc(-c3ccc(C(C)=O)cc3)cc2)CC1,–,-5.28%
CN1CCN(CCC(=O)N2c3ccccc3Sc3ccc(C(F)(F)F)cc32)CC1,8.49 µM (active),–
CC(C)(C)NC[C@H](O)COc1nsnc1N1CCOCC1,3.38 µM (active),–
CC(C)[N+](C)(C)CC(O)COc1cccc2ccccc12 (stereo not drawn),–,-21.5%
CCN(CC)CCOc1ccccc1C(=O)CCc1ccccc1,6.75 µM (active),–
CC[N+](C)(CC)CCOC(=O)C(O)(c1ccccc1)C1CCCCC1 (stereo not drawn),–,-17.8%

# Tested on: DIV17
# Assay: as above
# Conditions: P. falciparum in erythrocytes, SYBR Green DNA, 72 h; series mostly up to 28.7 µM; activity, negative = inhibition: at the top concentration
# In short: as §1
SMILES,Potency,"activity, negative = inhibition"
CN1CCC[C@@H]1CCO[C@](C)(c1ccccc1)c1ccc(Cl)cc1,6.75 µM (active),–
CN1CCN(c2cc3c(cc2F)c(=O)c(C(=O)O)cn3-c2ccc(F)cc2)CC1,–,-8.18%
CC(C)(C)CC(C)(C)c1ccc(O)c(-n2nc3ccccc3n2)c1,13.5 µM (active),–
CCCCCN=C(N)N/N=C/c1c[nH]c2ccc(OC)cc12,1.51 µM (active),–
CN(Cc1ccc(C(C)(C)C)cc1)Cc1cccc2ccccc12,–,-6.68%
CN1CCN(c2c(F)cc3c(=O)c(C(=O)O)cn4c3c2SCC4)CC1,–,-14.4%
NC1CCN(c2nc3c(cc2F)c(=O)c(C(=O)O)cn3-c2ccc(F)cc2F)C1 (stereo not drawn),–,-12.4%
CN1CCc2cccc3c2[C@H]1Cc1ccc(O)c(O)c1-3,7.57 µM (active),–
NC(N)=NN=C(/C=C/c1ccc([N+](=O)[O-])o1)/C=C/c1ccc([N+](=O)[O-])o1,7.57 µM (active),–
CC(C)(Cc1c[nH]c2ccccc12)NCC(O)COc1ccccc1C#N (stereo not drawn),9.53 µM (active),–
CNCCCCOc1ccccc1Cc1ccccc1,1.9 µM (active),–
Clc1cccc(C(c2ccc3nc[nH]c3c2)n2ccnc2)c1 (stereo not drawn),13.5 µM (active),–
COc1ccc(C(Cl)=C(c2ccc(OC)cc2)c2ccc(OC)cc2)cc1,–,-8.83%
O=C(CCN1CCN2CCCC2C1)N1c2ccccc2Sc2ccc(Cl)cc21 (stereo not drawn),5.36 µM (active),–
O=C1C(O)=C(O)C(=O)C(O)=C1O,–,-6.73%
CC1CCc2c(N3CCC(O)CC3)c(F)cc3c(=O)c(C(=O)O)cn1c23 (stereo not drawn),–,-18.4%
Oc1c(Cl)cc(Cl)c(Cl)c1Cc1c(O)c(Cl)cc(Cl)c1Cl,12 µM (active),–
OC(C#CCN1CCCC1)(c1ccccc1)c1ccccc1,13.5 µM (active),–
COc1ccccc1N1CCN(CCCCNC(=O)c2ccc(-c3ccc(C(C)=O)cc3)cc2)CC1,–,-20.6%
CN1CCN(CCC(=O)N2c3ccccc3Sc3ccc(C(F)(F)F)cc32)CC1,8.49 µM (active),–
CC(C)(C)NC[C@H](O)COc1nsnc1N1CCOCC1,3.38 µM (active),–
CCN(CC)CCOc1ccccc1C(=O)CCc1ccccc1,7.57 µM (active),–
